Compounds without any hit were thinned out: in the full panel of roughly 83,000, 20% have a hit.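 For each line, cells grew in 96-well plates with the test compound present at a single concentration for 48 hours.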 Active and inactive are the calls of the source. Rule for the calls: active = growth percent below 10; inactive = the rest.
What was measured:
Assay in all cases: NCI-60 one-dose screen, 48 h (100 = growth as untreated, 0 = no growth, -100 = all killed)
Settings in all cases: 10 µM unless noted
[1] = test system: SK-MEL-2 melanoma
[2] = test system: SN12C renal
[3] = test system: UO-31 renal
[4] = test system: TK-10 renal
[5] = test system: ACHN renal
[6] = test system: CAKI-1 renal
[7] = test system: A498 renal
[8] = test system: CCRF-CEM leukemia
[9] = test system: MOLT-4 leukemia
[10] = test system: SR leukemia
[11] = test system: RPMI-8226 leukemia
[12] = test system: OVCAR-8 ovarian
[13] = test system: OVCAR-5 ovarian
[14] = test system: OVCAR-4 ovarian
[15] = test system: SK-OV-3 ovarian
[16] = test system: IGROV1 ovarian
[17] = test system: OVCAR-3 ovarian
[18] = test system: HS 578T breast
[19] = test system: NCI/ADR-RES ovarian

| Structure (SMILES) | growth [1] | growth [2] | growth [3] | growth [4] | growth [5] | growth [6] | growth [7] | growth [8] | growth [9] | growth [10] | growth [11] | growth [12] | growth [13] | growth [14] | growth [15] | growth [16] | growth [17] | growth [18] | growth [19] |
| --- | --- | --- | --- | --- | --- | --- | --- | --- | --- | --- | --- | --- | --- | --- | --- | --- | --- | --- | --- |
| O=c1[nH]c(-c2ccc(Cl)cc2)cn1-c1ccc(-n2cc(-c3ccc(Cl)cc3)[nH]c2=O)cc1 | 95.9% (inactive) | 92% (inactive) | 105% (inactive) | 103% (inactive) | 102% (inactive) | 65.1% (inactive) | 109% (inactive) | 107% (inactive) | 107% (inactive) | 98% (inactive) | 123% (inactive) | 92% (inactive) | 104% (inactive) | 98.5% (inactive) | 97.5% (inactive) | 102% (inactive) | 109% (inactive) | 102% (inactive) | 108% (inactive) |
| O=C1Nc2ccc(F)cc2/C1=N/c1nnc(Sc2ccccc2)s1 | 102% (inactive) | 95.4% (inactive) | 80.2% (inactive) | 111% (inactive) | 82.2% (inactive) | 75.1% (inactive) | 79% (inactive) | 47.7% (inactive) | 77.2% (inactive) | 61% (inactive) | 55.7% (inactive) | 89.7% (inactive) | 113% (inactive) | 95% (inactive) | 97.1% (inactive) | 80.2% (inactive) | 97.3% (inactive) | 94.4% (inactive) | 85.3% (inactive) |
| COc1cc(-c2nc(NC(C)=O)sc2-c2ccnc(NCCNS(=O)(=O)c3ccccc3)n2)ccc1Cl | -12.6% (active) | 48.2% (inactive) | 63.3% (inactive) | 39.5% (inactive) | 44% (inactive) | 57.9% (inactive) | 27.1% (inactive) | 13% (inactive) | 15.5% (inactive) | 13.1% (inactive) | 13.8% (inactive) | 37.6% (inactive) | 84.9% (inactive) | 61.6% (inactive) | 26.9% (inactive) | 51.6% (inactive) | 25.7% (inactive) | 27.3% (inactive) | 93.2% (inactive) |
| CC1COCC(C)N1C1=C(Cl)C(=O)c2ccccc2C1=O (centres undefined) | 23.9% (inactive) | 81.7% (inactive) | 59% (inactive) | 75.7% (inactive) | 28.9% (inactive) | 65.4% (inactive) | 109% (inactive) | 19.4% (inactive) | 9.7% (active) | 41.6% (inactive) | – | 47.4% (inactive) | 106% (inactive) | -4.76% (active) | 95.9% (inactive) | 50.4% (inactive) | 46.1% (inactive) | 100% (inactive) | 76.8% (inactive) |
| COc1ccc(C2CC(c3ccc(Nc4nc(Nc5ccc(F)cc5)nc(Nc5ccc(F)cc5)n4)cc3)=NN2C(C)=O)cc1 (centres undefined) | 72% (inactive) | 116% (inactive) | 97.7% (inactive) | 104% (inactive) | 84.5% (inactive) | 90.6% (inactive) | 85.3% (inactive) | 23.5% (inactive) | 34.6% (inactive) | 16.4% (inactive) | 7.18% (active) | 90.3% (inactive) | 87.6% (inactive) | 98.1% (inactive) | 131% (inactive) | 101% (inactive) | 97.9% (inactive) | 111% (inactive) | 80.5% (inactive) |
| CC[C@@H](c1ccc2cc(OC)ccc2c1)C(C)(C)C(=O)F | 94.8% (inactive) | 105% (inactive) | 97% (inactive) | 126% (inactive) | 104% (inactive) | 76.8% (inactive) | 98.4% (inactive) | 114% (inactive) | 99.2% (inactive) | 112% (inactive) | 146% (inactive) | 94.8% (inactive) | 86.2% (inactive) | 109% (inactive) | 107% (inactive) | 28.3% (inactive) | 85.7% (inactive) | 91.8% (inactive) | 77.5% (inactive) |
| CCOC(=O)c1c2c(n3ccccc13)C(=O)c1ncccc1C2=O | 65.6% (inactive) | 10.3% (inactive) | 1.86% (active) | 38.4% (inactive) | 7.49% (active) | 9.11% (active) | 30.7% (inactive) | 32.1% (inactive) | 31.9% (inactive) | 18.6% (inactive) | 29.2% (inactive) | 5.6% (active) | 42.2% (inactive) | 16.6% (inactive) | 22.2% (inactive) | 31.8% (inactive) | -19.8% (active) | 52.6% (inactive) | 4.98% (active) |
| Cc1cc2oc(=O)cc(CP(=O)(O)O)c2cc1O | 102% (inactive) | 93.5% (inactive) | 70.4% (inactive) | 107% (inactive) | 101% (inactive) | 90.9% (inactive) | 80.8% (inactive) | 103% (inactive) | 104% (inactive) | 106% (inactive) | 118% (inactive) | 99.5% (inactive) | 94% (inactive) | 103% (inactive) | 105% (inactive) | 91.6% (inactive) | 102% (inactive) | 94.5% (inactive) | 105% (inactive) |
| COc1ccc2c(c1)c(-c1nonc1-c1cn(C)c3ccc(OC)cc13)cn2C | 41.8% (inactive) | 43.8% (inactive) | – | 71.2% (inactive) | 51.7% (inactive) | 31.9% (inactive) | 18.4% (inactive) | 26.6% (inactive) | 25.4% (inactive) | 16.5% (inactive) | 39.9% (inactive) | 52.9% (inactive) | 56.2% (inactive) | 62% (inactive) | 48.2% (inactive) | 46.5% (inactive) | 11.4% (inactive) | 34.4% (inactive) | 22.3% (inactive) |
| Clc1nn2c(Cn3cnc4c(NCc5ccccc5)ncnc43)nnc2c2ccccc12 | -5.44% (active) | 32% (inactive) | 21.7% (inactive) | 40.5% (inactive) | 16.8% (inactive) | 3.56% (active) | 22.5% (inactive) | 39% (inactive) | 26.5% (inactive) | 17.2% (inactive) | – | 33.2% (inactive) | 74.2% (inactive) | 37.9% (inactive) | -18.5% (active) | 24.8% (inactive) | 45.8% (inactive) | 40.1% (inactive) | 40.6% (inactive) |
| Cc1c2cnccc2c(C)c2c1c1cc(C3OCCCO3)ccc1n2C | -67.5% (active) | -10.2% (active) | -7.3% (active) | -14.5% (active) | -12.1% (active) | 8.13% (active) | -56.6% (active) | -6.77% (active) | -4.85% (active) | – | -21.6% (active) | 6.68% (active) | -3.71% (active) | -2.47% (active) | -6.97% (active) | 2% (active) | 0.203% (active) | – | -9.92% (active) |

Reference: PubChem BioAssay (NCI)
